# Bioassay records: PubChem, National Center for Advancing Translational Sciences (NCATS)
# Sampled rows, rich in hits. Any-hit rate of the full collection: about 8.3%.
# BCR signal inh: chronic active BCR signaling inhibition | hit rate 0.05% among 340,000 | Potency, µM (doses to about 46.1 µM), inactives show at the highest dose activity change, negative = inhibition, most hits filed as inhibitors | ABC-DLBCL IkBa-CBG/CBR reporter, luminescence ratio, 4 h; active = well fitted inhibition curve with a large enough effect in the signal ratio, with a control signal flat, not every such curve was filed as active; inconclusive = small, poorly fitted or top-dose-only effect, or effect the other way, or a change in a side signal; the % refers to the signal ratio;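 note: potency is the fitted concentration of half-maximal effect; plate controls were basal doxycycline-induced cells for no effect and cells given 10 µM MG132 for full effect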
#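 TMD8 ABC-DLBCL cells carrying doxycycline-inducible green luciferase fused to IkappaBalpha plus unfused red luciferase were exposed to compounds (up to 46 uM) for 4 hrs at 37C. Activity came from the overlap-corrected green/red luminescence ratio.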
# Giardia killer: Giardia lamblia killing; Giardia lamblia trophozoite viability; activity change, % at 7.66 µM, hits read low; hit rate 0.15% among 340,000; AID 540267; in the data active = activity change below about -80%; inconclusive = between about -30% and that limit;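 note: parasites exposed to compound for two days anaerobically before the ATP read; % is set by controls: 0 for no effect and ±100 for the full control effect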
#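 ATP-content bioluminescence gauges trophozoite survival. Cells (100/well) receive compound and incubate anaerobically for 48 hrs at 37 deg C; detection reagent follows for 15-30 min at room temperature.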
# RORg inh: inhibitors of mouse ROR gamma transcriptional activity; Drosophila S2 Gal4-RORgamma UAS-luciferase reporter, 20 h; Potency, µM (titrated, usually from 53.6 µM), for the others: at the top dose activity change, negative = inhibition, most hits filed as inhibitors; hit rate 5.4% among 310,000; AID 2551; note: potency is the fitted concentration of half-maximal effect; % is set by controls: 0 for no effect and ±100 for the full control effect; nearly all actives have a fitted effect of over 60% in size
# Target sequence (P51450 whole entry, looked up, the tested form may be a part): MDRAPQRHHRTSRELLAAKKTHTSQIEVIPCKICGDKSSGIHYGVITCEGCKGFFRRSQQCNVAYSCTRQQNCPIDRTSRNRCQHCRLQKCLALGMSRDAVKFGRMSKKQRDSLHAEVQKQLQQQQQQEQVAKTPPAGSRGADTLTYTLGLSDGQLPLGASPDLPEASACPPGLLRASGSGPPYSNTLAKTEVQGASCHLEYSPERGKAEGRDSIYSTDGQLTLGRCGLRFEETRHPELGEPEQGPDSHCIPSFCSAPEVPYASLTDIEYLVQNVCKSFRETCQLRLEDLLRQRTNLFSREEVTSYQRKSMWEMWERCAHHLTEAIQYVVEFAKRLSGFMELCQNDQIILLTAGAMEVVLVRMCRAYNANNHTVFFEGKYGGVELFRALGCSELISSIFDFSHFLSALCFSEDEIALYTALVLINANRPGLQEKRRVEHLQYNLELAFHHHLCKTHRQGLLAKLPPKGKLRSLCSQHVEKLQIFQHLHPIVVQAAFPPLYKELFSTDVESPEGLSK
#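 A Gal4/UAS one-hybrid system in insect cells: metallothionein-promoter Gal4–ROR gamma fusion plus Photinus luciferase reporter. Copper sulfate 700 uM final, 20 hr ambient incubation, luminescent detection after 10 min with reagent.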
# SW480 rerep: induces DNA re-replication in SW480 colon adenocarcinoma cells. AID 624297. hit rate 1.8% among 340,000. SW480 DNA re-replication, Hoechst DNA content imaging, 48 h. Potency, µM (series often up to 46.1 µM), inactives show top-dose re-replication activation, actives largely listed as activators; note: potency is the fitted concentration of half-maximal effect; % of control where 0% means no effect; nearly all actives have a fitted effect of over 55% in size
#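 Quantitative HTS format with DMSO vehicle controls; 48 hr drug incubation at 37 C, then 40 min Hoechst staining and scanning imager measurement at 405 nm excitation.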
# VP16 counter: Gal4-VP16 reporter inhibition counter-screen | hit rate 3.5% among 310,000 | Potency, µM (top dose mostly 53.6 µM), inactives show top-dose activity, negative = inhibition, usual class: inhibitors | Drosophila S2 Gal4-VP16 UAS-luciferase, luminescence, 20 h;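 note: Gal4-VP16 expression switched on by copper sulfate through the metallothionein promoter; potency is the fitted concentration of half-maximal effect; % is set by controls: 0 for no effect and ±100 for the full control effect; nearly all actives have a fitted effect of over 50% in size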
# MCF10A rerep: inducers of DNA re-replication in MCF 10A breast cells | hit rate 2.9% among 350,000 | Potency, µM (series often up to 46.1 µM), for the others: top-dose activity, positive = re-replication, most hits filed as activators | MCF 10A DNA re-replication, Hoechst nuclear intensity, 48 h; note: potency is the fitted concentration of half-maximal effect; % of control where 0% means no effect; nearly all actives have a fitted effect of over 50% in size
# * hit, by the source's call; ? = inconclusive; . = no result shown; [ ] = dose if it differs, or a comment. Unless noted, calls come from the whole dose curve; as a rule, active = well fitted curve in the direction sought with a large enough effect; inconclusive = small, poorly fitted or top-dose-only effect, or another doubt; inactive = no such curve, though single readings can be large; an effect the other way counts as inactive or inconclusive.
SMILES,BCR signal inh,Giardia killer,RORg inh,SW480 rerep,VP16 counter,MCF10A rerep
S=C(NCc1ccccc1)NCc1ccc(CNC(=S)NCc2ccccc2)cc1,-2%,33,2%,-2%,3%,-2%
O=C(N/N=C\c1c(O)ccc2ccccc12)c1cncc(Br)c1,1%,-14,5µM*,?,4.5µM*,15µM*
C=CCn1c(=NC(=O)c2sc3ccccc3c2Cl)sc2cc(S(N)(=O)=O)ccc21,?,15,?,?,?,15%
CNS(=O)(=O)c1cccc(C(=O)OCC(=O)NC(C)CCc2ccccc2)c1 (centres undefined),?,1,19%,-9%,5%,4%
CCOC(=O)C1CCCN(C(=O)c2ccc(Cn3c(=S)[nH]c4cc(C(=O)OC)ccc4c3=O)cc2)C1 (centres undefined),-19%,19,-32%,?,25%,16µM*
COC(=O)CC(NC(=O)C1CC1)c1ccc2c(c1)OCO2 (centres undefined),-4%,-9,-1%,0%,6%,1%
CSc1nnc(CNS(=O)(=O)c2ccc(Cl)cc2)n1C,0%,3,12%,9%,-7%,0%
Cc1onc(-c2ccccc2)c1C(=O)N/N=C/c1cn(C)c2ccccc12,?,-7,11µM*,-5%,?,-24%
Cc1cccc(NC(=S)NC2CC3CCCC(C2)N3Cc2ccco2)c1 (centres undefined),-2%,12,11µM*,17%,?,12%
O=C(Nc1c(C(=O)N2CCOCC2)cnn1-c1ccccc1)c1cccc(F)c1,-2%,-30,-30%,6%,0%,3%
Cc1ccc(-c2cc(-c3ccccc3C)[nH]n2)c(O)c1,?,6,0.79µM*,?,1.4µM*,?
CC(OC(=O)C1CCCC1)C(=O)Nc1ccc(S(N)(=O)=O)cc1 (centres undefined),4%,10,.,0%,.,3%
COc1cccc(C(=O)Nc2nc3ccccc3[nH]2)c1,?,?,4µM*,2%[9.22 µM],10µM*,15%
C/C(CC(=O)NCc1ccco1)=N\NC(=O)CC#N,8%,7,-15%,-1%,3%,2%
CC(C)NC(=O)c1ccccc1NC(=O)CN(c1ccc2c(c1)OCO2)S(C)(=O)=O,8%,27,2%,-5%,-3%,1%
Cc1cccc(-n2c(C)c(-c3ccccc3)[nH]c2=S)c1,20%,11,1.1µM*,14%,7.9µM*,-1%
COc1ccc(-n2ncc(Cl)c(Cl)c2=O)cc1,?,8,2µM*,3%,?,0.82µM*
CC(C)CC[n+]1ccn(-c2nc3ccccc3nc2[N-]S(=O)(=O)c2ccccc2)c1,2%,5,-3%,-7%,-12%,-4%
Cc1onc(-c2ccccc2Cl)c1C(=O)O/N=C(\N)c1ccccc1,0%,7,14µM*,?,6.3µM*,?
CCOc1ccccc1NC(=O)c1ccccc1-c1nc(-c2ccccc2)no1,4%,4,?,23µM*,-14%,26%
CC1(C)Cc2c(sc(NC(=O)C(=O)N3CCN(CCO)CC3)c2C(N)=O)CO1,?,1,-18%,-5%,-5%,-3%
Oc1cccc(/C=N/NC(=S)NCCN2CCOCC2)c1O,?,-2,7.1µM*,?,?,1%
CCCCCCCCCCCCCCCC(=O)OCC1OC(n2ccc(N)nc2=O)C(O)C1O (centres undefined),.,25,.,?,.,?
COc1ccc(NC(=O)CCNS(=O)(=O)c2cccc3nonc23)c(OC)c1,0%,7,-25%,-15%,0%,1%
CC(=O)OCC(=O)[C@@]12OC3(CCCC3)OC1CC1C3CCC4=CC(=O)C=C[C@@]4(C)[C@]3(F)C(O)C[C@]12C (some centres undefined),.,.,3.5µM*,-3%,-11%,4%
SMILES,BCR signal inh,Giardia killer,RORg inh,SW480 rerep,VP16 counter,MCF10A rerep
CCn1c(N2CCN(C(=S)NCC(C)C)CC2)nc2ccccc21,5%,9,29%,17%,10%[0.365 µM],18µM*
NC(=O)CSc1nc2ccccc2n1Cc1ccccc1,?,6,28%,-2%,-1%,1%
O=C(c1[nH]ncc1-c1ccccc1)C1CO1 (centres undefined),?,0,23%,?,-2%,?
COc1ccc(OC)c(CCNC(=O)CC2(CC3=NS(=O)(=O)c4ccccc4N3)CCCC2)c1,?,-29,30%,-4%,-1%,23%
CCc1ccc(N2CC(C(=O)NC3CCCCC3C)CC2=O)cc1 (centres undefined),4%,4,-6%,-4%,-2%,-4%
CCNCC(=O)N1c2ccccc2CCc2ccc(NC(=O)OC(C)C)cc21,?,-9,-7%[1.91 µM],16%,-4%,9%
CC(C)CCOc1ccc(C(=O)N2CCN(c3ncccn3)CC2)cc1,?,-8,-10%,-3%,-5%,-4%
Cc1cc(C)c(S(=O)(=O)Nc2ccccc2C(=O)N2CCOCC2)c(C)c1,-4%,-16,9%,2%,-4%,4%
Cc1cccc(-c2noc(-c3ccc4c(c3)OCO4)n2)c1,?,-27,7%,-2%,8%,1%
CN1C(C(=O)NCCc2cccs2)CC2Cn3c(nc4ccccc43)C21 (centres undefined),1%,21,6%,-62%,1%,28%
CN1C(=O)C(CC(=O)O)S/C1=N\N=C\c1ccc(O)cc1O (centres undefined),0%,0,?,-5%,20µM*,1%
COc1ccccc1/C=C/C(=O)NC(=S)NC(C)C,?,-26,?,16µM*,-4%,?
CCC(Oc1ccc(C)cc1)C(=O)Nc1ccc(S(=O)(=O)Nc2cc(C)on2)cc1 (centres undefined),9%,6,-10%,-1%,-5%,8%
Fc1ccc(CN2CCN3CCCC3C2C2CCCCC2)cc1F (centres undefined),-4%,-12,-13%,?,0%,21µM*
O=C(CSc1cccc2cccnc12)N/N=C/c1ccncc1,-20%,4,?,1.8µM*,-7%,-5%
O=C(N/N=C/c1ccc2c(c1)OCO2)c1cc(-c2ccc(F)cc2)nc2ccccc12,0%,-10,?,?,?,3.7µM*
CCc1cc(C(=O)OCC(=O)N2CCC(c3ccccc3)=N2)sc1C,-6%,-5,-7%,0%,7%,6%
N=c1c(C(=O)NCc2ccccc2)cc2c(=O)n3ccccc3nc2n1Cc1ccco1,26%,2,?,16µM*,?,13µM*
CC(C)NC(=S)N(C)C1(c2ccccc2Cl)CCCCC1=O (centres undefined),7%,11,-11%[10 µM],0%,-11%,2%
Brc1ccc(OCc2nc(-c3ccccn3)n[nH]2)cc1,?,-10,14µM*,-4%,?,-4%
Cc1ccccc1NC(=O)CN1C(=S)NC(C)(C)CC1C (centres undefined),4%,11,?,2%,?,-1%
